Records with an inconclusive call do not appear. Entries that show only a call come without a potency. Active and inactive are the calls of the source. The call rests on the fitted dose curve; in most records, active means well fitted cell-killing curve with a large enough effect in the repeat runs; inconclusive means weak or mixed curves, or effect the other way; inactive means flat fitted curve, though single readings scatter.
Test: qHTS RealTime-Glo MT Cell Viability Assay in HepG2 cells - 40 hour (AID 1224870); further: nearly all actives have a fitted effect of over 50% in size
Conditions: RealTime-Glo luminescence; series mostly up to 76.8 µM
Excerpt: National Center for Advancing Translational Sciences [NCATS]
NIH Chemical Genomics Center [NCGC]
U.S. Environmental Protection Agency [EPA]
National Institutes of Environmental Health Sciences [NIEHS]
National Toxicology Program [NTP]
U.S. Food and Drug Administration [FDA]
Measure of cell viability is critical in the cell-base assay. Analysis of cell viability is necessary for the characterization of cell responses to cytotoxic drugs and environmental stress. A RealTime-Glo MT Cell Viability Assay to monitor cell viability in real time of continues cell culture during 40 hours of compound treatment was used to screen Tox21 10K library compounds in HepG2 cells. The RealTime-Glo MT Cell Viability Assay is a nonlytic, homogeneous, bioluminescent method to measure cell viability in real time using a simple, plate-based method. The assay involves adding NanoLuc luciferase and a cell-permeant prosubstrate to cells in culture. Viable cells reduce the proprietary prosubstrate to generate a substrate for NanoLuc luciferase. This substrate diffuses from cells into the surrounding culture medium, where it is rapidly used by the NanoLuc Enzyme to produce a luminescent signal. The signal correlates with the number of viable cells, making the assay well suited for cytotoxicity studies.
Tox21 Assay Protocol Summary:
The mixture of HepG2 cell suspension and reagents were dispensed at 600cells/6 ul/well in 1536-well tissue culture treated black solid bottom plates using a Multidrop dispenser. After the assay plates were incubated at a 37 C/5% CO2 incubator for 5 hours, 23 nL of compounds dissolved in DMSO, positive and negative controls was transferred to the assay plate by a pintool work station. The plates were incubated at 37 C for 40 hours. The luminescence intensity were measured at 0h, 8h, 16h, 24h, 32h and 40h time points using ViewLux plate reader during compound treatment.
Potency means the concentration at half of the fitted maximal effect.

Row | Structure (SMILES) | Potency
1 | CN1C(C(=O)Nc2ccccn2)=C(O)c2sccc2S1(=O)=O | inactive
2 | CC1CC(OC(=O)C(O)c2ccccc2)CC(C)(C)N1C (stereo not given) | inactive
3 | O=C1Cc2ccccc2N1c1c(Cl)cccc1Cl | inactive
4 | CC(C)c1nc(CN(C)C(=O)N[C@H](C(=O)N[C@@H](Cc2ccccc2)C[C@H](O)[C@H](Cc2ccccc2)NC(=O)OCc2cncs2)C(C)C)cs1 | inactive
5 | CCCCC(CC)COP(=O)(O)O (stereo not given) | inactive
6 | COc1cc(N)c(Cl)cc1C(=O)NC1CCN(CCCOc2ccc(F)cc2)CC1OC (stereo not given) | inactive
7 | O=C(O)CCc1nc(-c2ccccc2)c(-c2ccccc2)o1 | inactive
8 | Oc1cccc(O)c1O | inactive
9 | CC(C)COCC(CN(Cc1ccccc1)c1ccccc1)N1CCCC1 (stereo not given) | 23.9 µM (active)
10 | CC(=O)c1cc2ccccc2s1 | inactive
11 | CCOC(=O)c1ccc(O)c(O)c1 | inactive
12 | CC/C=C1/OC(=O)c2ccccc21 | inactive
13 | COc1ncnc(NS(=O)(=O)c2ccc(N)cc2)c1OC | inactive
14 | c1ccc(C[n+]2cccc3ccccc32)cc1 | inactive
15 | OCCOCC#CCOCCO | inactive
16 | CC1(C)[C@H](C(=O)O)N2C(=O)C[C@H]2S1(=O)=O | inactive
17 | CCCCC(CC)CN (stereo not given) | inactive
18 | CCCCCCCCCI | 25 µM (active)
19 | CCOC(=O)/C=C/C(=O)OCC | inactive
20 | O=c1[nH]c2ccc(Cl)cc2o1 | inactive

Row | Structure (SMILES) | Potency
21 | CCOC(=O)[C@H](CCc1ccccc1)N[C@@H](C)C(=O)N(CC(=O)O)C1Cc2ccccc2C1 | inactive
22 | CCCCN(CCCC)C(C(N)=O)c1ccc(OC)cc1 (stereo not given) | inactive
23 | O=C(CCc1ccc(O)cc1)c1c(O)cc(O)cc1O | inactive
24 | O=C=Nc1ccc(Cl)c(Cl)c1 | inactive
25 | CC(=O)c1ccc([N+](=O)[O-])cc1 | inactive
26 | Nc1ncnc2c1ncn2[C@H]1CC[C@@H](CO)O1 | inactive
27 | CC1(C)[C@@H](OC(=O)CCC(=O)O)CC[C@]2(C)[C@H]3C(=O)C=C4[C@@H]5C[C@@](C)(C(=O)O)CC[C@]5(C)CC[C@@]4(C)[C@]3(C)CC[C@@H]12 | inactive
28 | CC(C)(c1ccccc1)c1ccccc1 | inactive
29 | C=C1c2cccc(O)c2C(O)=C2C(=O)[C@]3(O)C(O)=C(C(N)=O)C(=O)[C@@H](N(C)C)[C@@H]3[C@@H](O)[C@H]12 | inactive
30 | Nc1nc2ccc([N+](=O)[O-])cc2s1 | inactive
31 | CC(C)(C)C(=O)C(=O)O | inactive
32 | CC1=C(Br)C(=O)C(Br)=C/C1=C(/c1ccccc1S(=O)(=O)O)c1cc(Br)c(O)c(Br)c1C | inactive
33 | Cc1c(C)c2c(c(C)c1OC(=O)CCC(=O)OCCO)CC[C@@](C)(CCC[C@H](C)CCC[C@H](C)CCCC(C)C)O2 | inactive
34 | O=C1NC(=O)c2cc([N+](=O)[O-])ccc21 | inactive
35 | CCC(=O)C1CC(C(C)C)CC=C1C (stereo not given) | inactive
36 | O=C(OCC(O)CO)c1ccccc1Nc1ccnc2cc(Cl)ccc12 (stereo not given) | inactive
37 | CN1CCCN=C1COC(=O)C(O)(c1ccccc1)C1CCCCC1 (stereo not given) | inactive
38 | C[C@@H](O)[C@H]1C(=O)N2C(C(=O)O)=C([C@H]3CCCO3)S[C@H]12 | inactive
39 | CCOc1cccc(-n2cc(C(=O)N3CCN(c4cc(C(=O)O)c5ccccc5c4)CC3)nc2-c2ccc(C)cc2)c1 | inactive
40 | COc1cc(C(=O)NC2CCN(C)CC2)ccc1Nc1ncc2c(n1)N(C1CCCC1)CC(F)(F)C(=O)N2C | 44.9 µM (active)
